Measured values: PubChem BioAssay (NCI)
About 79,000 compounds went through this panel and 15% of them were active in at least one assay; those are over-represented in the sample as a whole. Rule as the data show it: active = growth inhibition above about 70%; inactive = the rest.

Tests used:
[1] = NCI Yeast Anticancer Drug Screen. Data for the rad50 strain (AID 155);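 also: 0% = growth of vehicle-only cultures of the same strain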; details: S. cerevisiae rad50 strain growth inhibition; at 50.0 µM; hits give high values
Summary of the method: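 DNA repair mutant yeast, compound exposure, growth read-out; inhibition is taken relative to vehicle.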

[2] = NCI Yeast Anticancer Drug Screen. Data for the mec2-1 strain (AID 157); details: S. cerevisiae mec2-1 strain, at 50.0 µM, hits give high values
Summary of the method: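 mec2-1 yeast strain, carrying an alteration in DNA damage repair or cell cycle control, was exposed to compounds; growth inhibition was measured relative to vehicle-treated controls.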

[3] = NCI Yeast Anticancer Drug Screen. Data for the sgs1 mgt1 strain (AID 161);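 also: 0% = growth of cultures given vehicle only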; details: S. cerevisiae sgs1 mgt1 strain, at 50.0 µM, hits give high values
Summary of the method: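 Percent growth inhibition was derived by comparing compound-exposed mutant yeast with vehicle-exposed cultures. The strain carries alterations in DNA damage repair.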

[4] = NCI Yeast Anticancer Drug Screen. Data for the cln2 rad14 strain (AID 165);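 also: 0% = growth equal to vehicle treated cultures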; details: S. cerevisiae cln2 rad14 strain, at 50.0 µM, hits give high values
Summary of the method: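 Yeast carrying cln2 and rad14 alterations (cell cycle control and DNA damage repair) were exposed to compounds. Growth inhibition was measured against vehicle-treated controls.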

[5] = NCI Yeast Anticancer Drug Screen. Data for the bub3 strain (AID 167); details: S. cerevisiae bub3 mutant strain, at 50.0 µM, hits give high values
Summary of the method: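 In this screen, a yeast mutant lacking normal mitotic checkpoint function is challenged with compound. Relative growth versus vehicle gives the inhibition value.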

[6] = NCI Yeast Anticancer Drug Screen. Data for the mlh1 rad18 strain (AID 175); details: S. cerevisiae mlh1 rad18 strain growth inhibition; at 50.0 µM; hits give high values
Summary of the method: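 Growth inhibition of the yeast strain was measured after compound exposure and expressed relative to vehicle-treated controls. The strain carries defined defects in DNA damage repair.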

Measured: growth inhibition

Cc1sc2nc3n(c(=O)c2c1C)N=CN(c1ccc(F)cc1)C3
inactive: [1] 0.85% | [2] -0.45% | [3] 8.85% | [4] -17.1% | [5] -7.5% | [6] -32.6%

Cc1cc2c(cc1C)C(=O)c1ccccc1C2=O
inactive: [1] -29.3% | [2] -36.1% | [3] -15.1% | [4] -6.7% | [5] -30.7% | [6] -21.8%

O=C(O)CNCc1ccc(F)cc1
inactive: [1] -1.85% | [2] -10% | [3] -14.7% | [4] -74.4% | [5] 13.2% | [6] -5.9%

COc1ccc2c(=O)c([Se]c3coc4cc(OC)ccc4c3=O)coc2c1
inactive: [1] 7.2% | [2] -17.1% | [3] 3.15% | [4] -52.5% | [5] -23.1% | [6] 3.25%

C#Cc1cccc(N=Cc2cc(Br)cc(OC)c2O)c1
inactive: [1] -23.4% | [2] -6.7% | [3] 1.3% | [4] 4.8% | [5] 5% | [6] 3.95%

COc1cc(OC)c2[nH]c3c(c(=O)c2c1)C(=O)c1[nH]c2c(OC)cc(OC)cc2c(=O)c1C3=O
inactive: [1] 26.8% | [2] 4.55% | [3] 12.8% | [4] 17.4% | [5] -3.55% | [6] 19.9%

Cc1ccc(Cl)c(NC(=O)C(=O)C(C(=O)c2ccncc2)C2OC(=O)c3ccccc32)c1 (stereo not given)
inactive: [1] -14.6% | [2] -26.1% | [3] -37.1% | [4] 6.45% | [5] -5.85% | [6] -17.9%

COc1ccc(C(=O)Nc2ccccc2C#N)cc1
inactive: [1] -0.15% | [2] -4.5% | [3] -9.25% | [4] -1.25% | [5] 1.55% | [6] -3.8%

O=c1[nH]c(Br)nc2c(Br)c[nH]c12
inactive: [1] -17.1% | [2] -0.15% | [3] -18.4% | [4] -12.8% | [5] -22.2% | [6] -18.9%

FC(F)(F)c1cccc(-c2nc3nc(Cl)c(Cl)nc3[nH]2)c1
inactive: [1] 15.1% | [2] -2% | [3] -5.7% | [4] -15.7% | [5] 18.4% | [6] 26.3%

COc1ccc2c(c1)C1CCCCC1SCC2=O (stereo not given)
inactive: [1] 1% | [2] 7.4% | [3] -1.9% | [4] -10.9% | [5] 15.8% | [6] -15.3%

CCN(CC)C(=S)N1CCCCC1
inactive: [1] 10.2% | [2] -14.6% | [3] -14.2% | [4] -65.4% | [5] -15.9% | [6] -7.25%

CCOC(=O)CCC(NC1=C(Cl)C(=O)c2ccccc2C1=O)C(=O)O (stereo not given)
inactive: [1] 12.2% | [2] 2.15% | [3] 20.4% | [4] -63.1% | [5] 0.15% | [6] 24.9%

C=CCNC(=S)N/C=C(/C#N)C(=O)OC
inactive: [1] 1.85% | [2] -9.75% | [3] -16.5% | [4] 21.6% | [5] -8% | [6] 15.7%

N#C/C(=C/O)c1ccccc1
inactive: [1] 1.65% | [2] 4.4% | [3] -0.75% | [4] 3.1% | [5] 5.6% | [6] -13.7%

CC1CCC(=O)N1C (stereo not given)
inactive: [1] -19.1% | [2] -1.35% | [3] -16.1% | [4] -21.6% | [5] -0.45% | [6] -9.5%

CCOC1(OCC)C([N+](=O)[O-])=CC(=[N+]([O-])O)C=C1[N+](=O)[O-]
inactive: [1] 3.8% | [2] -4.1% | [3] -7.15% | [4] 3.75% | [5] -8.8% | [6] -21.2%

CN(/N=C/C=N/N(C)C1=NCCN1)C1=NCCN1
inactive: [1] 4.35% | [2] -5.75% | [3] 0.15% | [4] 8.05% | [5] 0.25% | [6] -9.65%

CCC(O)(c1ccccc1)C(OC)c1ccccc1 (stereo not given)
inactive: [1] 15.3% | [2] 5.35% | [3] 14.5% | [4] 7.25% | [5] -0.35% | [6] 21.1%

N#CCC(=O)N/N=C(\C(=O)Nc1ccc(Cl)c(Cl)c1)C1CN(c2ccccc2)N=C1N (stereo not given)
inactive: [1] 24.4% | [2] 6.9% | [3] -11.8% | [4] -44.4% | [5] 0.45% | [6] -8.4%
